AmpC inh detg: qHTS Inhibitors of AmpC Beta-Lactamase (assay with detergent); AmpC hydrolysis of nitrocefin, absorbance 480 nm, 0.01% Triton; Potency, µM (highest dose often 114 µM), without a hit: at the top dose activity change, negative = inhibition, most hits filed as inhibitors; 0.041% of 370,000 active;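 further: 0% = no-compound wells and -100% = no-enzyme wells; nearly all actives have a fitted effect of over 25% in size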
Target sequence (P00811 whole entry, looked up): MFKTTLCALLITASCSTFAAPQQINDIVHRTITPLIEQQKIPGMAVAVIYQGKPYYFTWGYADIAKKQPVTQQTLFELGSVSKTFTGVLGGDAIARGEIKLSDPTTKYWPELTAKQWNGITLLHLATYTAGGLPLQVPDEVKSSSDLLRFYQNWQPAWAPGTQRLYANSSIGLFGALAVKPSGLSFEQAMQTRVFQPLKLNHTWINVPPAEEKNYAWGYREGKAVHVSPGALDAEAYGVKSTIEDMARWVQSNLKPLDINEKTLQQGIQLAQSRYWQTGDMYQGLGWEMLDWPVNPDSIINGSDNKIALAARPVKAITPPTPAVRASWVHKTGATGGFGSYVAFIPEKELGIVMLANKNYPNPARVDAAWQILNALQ
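20 mM phosphate pH 7.0 + 0.01% (detergent screen) or 0.0001% Triton X-100; 5.3 nM AmpC reagent; cpd preinc 15 min RT; nitrocefin (800 uM stock) to start; A480 q20 s × 4 min; Activity was normalised to no-enzyme and no-compound control wells.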
FBPA Giardia inh: qHTS Assay for Inhibitors of Fructose-1,6-bisphosphate Aldolase from Giardia Lamblia | Potency, µM (titrated, usually from 59.6 µM), for the others: at the top dose activity, negative = inhibition, usual class: inhibitors | 0.71% of 290,000 active | A8B2U2 | AID 2451, 2010 | purified Giardia FBPA; further: nearly all actives have a fitted effect of over 55% in size
Target sequence (A8B2U2 whole entry, looked up): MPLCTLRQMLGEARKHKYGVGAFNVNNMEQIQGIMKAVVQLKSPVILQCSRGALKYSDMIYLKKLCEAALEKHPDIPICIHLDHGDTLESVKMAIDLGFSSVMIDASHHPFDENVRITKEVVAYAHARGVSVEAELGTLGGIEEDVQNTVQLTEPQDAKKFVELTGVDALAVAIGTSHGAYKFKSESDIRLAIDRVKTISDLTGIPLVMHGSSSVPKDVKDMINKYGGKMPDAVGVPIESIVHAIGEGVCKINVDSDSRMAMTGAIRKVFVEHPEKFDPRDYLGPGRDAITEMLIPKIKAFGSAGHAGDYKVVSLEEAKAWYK
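Giardia FBPA (40 nM reagent) was preincubated 10 min at RT with compound (up to 57.5 uM final), then substrate plus GAPDH/TPI/NAD/arsenate coupling system with diaphorase/resazurin was added; resorufin fluorescence (525/598 nm) was read after 20 min.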
AmpC no deterg: qHTS Inhibitors of AmpC Beta-Lactamase (assay without detergent) | AmpC nitrocefin hydrolysis, absorbance 480 nm, 0.0001% Triton | Potency, µM (series often up to 57.1 µM), without a hit: at the top dose activity change, negative = inhibition, actives largely listed as inhibitors | AID 485341, 2010 | 0.52% of 330,000 active | P00811;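 further: plate controls were no compound for no effect and no enzyme for full effect; nearly all actives have a fitted effect of over 20% in size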
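AmpC (5.3 nM in the dispensed reagent) in 20 mM phosphate pH 7.0 with 0.01% (detergent screen) or 0.0001% Triton X-100 was preincubated with compounds for 15 min at room temperature. Nitrocefin was then added from an 800 uM solution, and hydrolysis was followed at 480 nm.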
AMA1 RON2 block: qHTS for Inhibitors of AMA1-RON; Towards Development of Antimalarial Drug Lead: Primary Screen; 0.2% of 360,000 active; Plasmodium falciparum AMA1 (3D7) - RON2 peptide interaction; AID 720542, 2013; AlphaScreen AMA1-biotinylated RON2 peptide binding; Potency, µM (titrated, usually from 58.2 µM), for the others: at the top dose activity change, negative = inhibition, most hits filed as inhibitors;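 further: 0% = vehicle wells and -100% = peptide control; nearly all actives have a fitted effect of over 45% in size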
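AMA1 (3D7) with his tag at 25 nM final met compounds first, then biotinylated RON2 peptide at 25 nM; detection used donor plus acceptor beads, 10 µg/mL apiece, read by AlphaScreen after 30 min at room temperature.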
* = called active by the depositor; ? = inconclusive; · = no result shown; [ ] = remark or other dose. Rows were chosen to be rich in hits. Some 1.1% of all compounds tested hit in one or more screens of this group. The call rests on the fitted dose curve; in most records, active means well fitted curve in the direction sought with a large enough effect; inconclusive means small, poorly fitted or top-dose-only effect, or another doubt; inactive means no such curve, though single readings can be large; an effect the other way counts as inactive or inconclusive. Unless noted, on the % scale 0 is the no-effect control and ±100 the full control effect; potency means the concentration at half of the fitted maximal effect.

SMILES	AmpC inh detg	FBPA Giardia inh	AmpC no deterg	AMA1 RON2 block
CCC(C)[C@@H](NC(=O)OC(C)(C)C)c1nnc(S(=O)(=O)Cc2cccc(C)c2)o1 (some centres undefined)	18µM*	-11%	14µM*	5%
Clc1ccc(-c2nc3cnccn3c2Nc2ccc3c(c2)OCO3)cc1	?	1%	22µM*	-29%
CC(C)(C)OC(=O)N[C@@H](Cc1ccccc1)c1nnc(SCC(=O)O)o1	?	8%	-12%	42%
Cc1nc(S/C(=C\c2ccc(-c3ccc(C(=O)O)c(Cl)c3)o2)C(=O)O)n[nH]1	-3%	-27%	-35%	18µM*
CC(C)Cc1ccc(C(C)C(=O)Nc2ccccc2O)cc1 (centres undefined)	-5%	-6%	4µM*	0%
CCCCNC(=O)COC(=O)c1c2c(nc3ccccc13)/C(=C/c1cccs1)CC2	-5%	-4%	25µM*	37%
CC(C)c1nnc(NC(=O)CS(=O)(=O)c2ccccc2)s1	-3%	-17%	-17%	2%
CCCNS(=O)(=O)c1ccc2nc(NC(=O)c3ccc(F)cc3)sc2c1	-7%	·	·	·
CCC(=O)NCCC1CCc2ccc3c(c21)CCO3 (centres undefined)	·	12%	·	·
Nc1ccccc1S(=O)(=O)Nc1cccc2cccnc12	·	14µM*	·	·
CSc1ncc(C(=O)NCc2cccc(Br)c2)c(-c2ccccc2)n1	0%	·	·	·
O=c1[nH]c2c(s1)C(c1ccc(O)cc1)C1C3CCC(C3)C1S2 (centres undefined)	-14%	-2%	45µM*	7%
CCCCNC(=O)C(CC)Sc1nnc(-c2ccc(OC)c(OC)c2)c(-c2ccc(OC)c(OC)c2)n1 (centres undefined)	-5%	·	·	·
CC1Cc2nc(SCC(=O)Nc3ccc4c(c3)OCO4)n(CCc3ccccc3)c(=O)c2S1 (centres undefined)	?	0%	?	-8%
O=C1/C(=C/c2cccs2)CCC/C1=C\c1cccs1	-1%	·	-25%	11µM*
Cc1ccc(S(=O)(=O)c2nc(-c3ccccc3F)oc2NCc2ccccc2)cc1	15%	·	·	·
O=c1cc(N2CCc3ccccc3C2)[nH]c(=O)n1-c1ccccc1Cl	-1%	-6%	10µM*	-2%
O=C(Cc1cccc2ccccc12)N/N=C/c1ccc(OC(=O)/C=C/c2ccco2)cc1	?	2%	35µM*	30%
CCOc1ccc2[nH]c(=O)c(C(c3nnnn3Cc3ccco3)N3CCN(C)CC3)cc2c1 (centres undefined)	-2%	0.89µM*	-2%	-4%
COc1ccc(NC(=O)N2CCc3c(sc4c3CCCC4)C2c2ccccc2OC)cc1 (centres undefined)	-8%	·	·	·
COc1ccc(NC(=O)CN2C(=O)CC(c3ccco3)Sc3ccccc32)cc1OC (centres undefined)	21%	·	·	·
Cc1cccc(N(CC(N)=O)C2SC(=O)N(Cc3cccc(C(=O)O)c3)C2=O)c1 (centres undefined)	-7%	·	·	·
CCC(NC(C)C)C(O)c1ccc(O)c2[nH]c(=O)ccc12 (centres undefined)	1%	-21%	-19%	87%
CC[C@H](NC(C)C)[C@H](O)c1ccc(O)c(O)c1	·	3.5µM*	·	·
COc1ccc(CCNCCN2CCOCC2)cc1	-3%	?	-17%	14µM*
SMILES	AmpC inh detg	FBPA Giardia inh	AmpC no deterg	AMA1 RON2 block
COc1ccc(N=C2C(=Nc3ccc(OC)cc3)N(c3ccc(OC)cc3)C(=S)N2c2ccccc2)cc1	-4%	0%	-31%	-12%
N#CC1(NC(=O)Cn2ncc(Cl)c(Cl)c2=O)CCCCC1	-13%	·	25µM*	2%
c1ccc(Oc2cccc(OCCn3cncn3)c2)cc1	-1%	?	-4%	17%
CCN(c1ccccc1)S(=O)(=O)c1ccc(OC)c(NC(=O)CCc2nc3ccccc3c(=O)[nH]2)c1	?	·	35µM*	-4%
CCC(=O)N1CCC(C)(C(=O)NCc2cccc(OC)c2)C1 (centres undefined)	·	·	·	2%
O=C(O)C1=CC(=C(c2ccc(O)c(C(=O)O)c2)c2ccc(O)c(C(=O)O)c2)C=CC1=O	8.9µM*	?	8.9µM*	·
CN(Cc1ccccc1)c1cc2c(c3c1ccn3C)C1CCC2O1 (centres undefined)	·	·	·	14µM*
COC(=O)c1c(NC(=O)CCCOc2ccc(C)cc2)sc2c1C(C(=O)OC)CC2 (centres undefined)	7%	·	·	·
COC(=O)C1=C(O)/C(=C\c2cc(C)n(-c3ccccc3C)c2C)N=C1C	-3%	7.1µM*	-29%	7%
Cc1oc(CSCC2CCCO2)cc1C(=O)O (centres undefined)	?	-5%	-19%	-9%
O=C(NCCc1nc2ccccc2n1Cc1ccccc1F)c1ccc(F)cc1	6%	·	·	·
COc1ccc(CCNC(=O)c2coc3ccccc3c2=O)cc1OC	11%	4%	12%	10%
O=P(O)(O)CCCl	·	-1%	·	·
OC(CNCc1ccccc1)Cn1ccc2ccccc21 (centres undefined)	1%	-13%	18µM*	-25%
CC1CC(=O)N(CC(=O)NCc2ccc(F)cc2)c2ccccc2S1(=O)=O (centres undefined)	3%	-5%	1%	-11%
Cn1c(=O)c2cc(NC(=O)NCc3ccccc3)ccc2n1C/C=C/c1ccccc1	·	·	·	6%
C/C(Cn1nnc([N+](=O)[O-])n1)=N\NC(=O)c1ccc(O)cc1O	-10%	?	-22%	-10%[2.32 µM]
Cc1ccc(S(=O)(=O)c2nc(C)oc2NCc2ccccc2)cc1	50µM*	-20%	-60%	·
Cc1ccccc1NC(=S)NCc1ccc2[nH]c3c(c2c1)CCCC3	?	-5%	-35%	44%
CCCSc1nnc(NC(=O)c2cc(=O)c3ccccc3o2)s1	-3%	·	·	·
CN(C)S(=O)(=O)c1cccc(NC(=O)COC(=O)c2cccc(S(=O)(=O)N3CCc4ccccc4C3)c2)c1	-10%	3%	-22%	8%
COc1ccccc1NS(=O)(=O)c1ccc(Br)s1	-6%	-1%	-25%	-28%
O=C1NC(=O)N(c2ccc(Cl)cc2)C(=O)/C1=C/c1ccc2c(c1)CCN2Cc1ccccc1Cl	·	·	·	-7%
CCc1cccc(CC)c1NC(=O)COC(=O)c1cccc(S(=O)(=O)N2CCc3ccccc3C2)c1	-1%	6%	18µM*	4%
CCCCOc1ccc(C(=O)NCC(=O)NCCOc2ccccc2)cc1	?	·	35µM*	-5%
Cc1cc(C)c(S(=O)(=O)c2ccccc2C)c(SCC(C)C)n1	0%	0%	0.25µM*	24%
Cc1ccc2c(c1)N(CCC(=O)NCc1ccccc1Cl)C(=O)CO2	10%	·	·	·
